# Only some compounds are listed: those with a hit (about 13% of all), similar ones and a draw of the others.
# HSD17B inh – blocks hydroxysteroid 17-beta dehydrogenase activity | Q99714 | recombinant HSD17B10, NADH fluorescence kinetic | 75,000 compounds, 7.6% hits | Potency, µM (top dose mostly 57.1 µM), for inactives: top-dose activity change, negative = inhibition, usual class: inhibitors;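 note: the protocol describes HADH2 (HSD17B10) and not the HSD17B4 of the title; potency is the fitted concentration of half-maximal effect; % is set by controls: 0 for no effect and ±100 for the full control effect; nearly all actives have a fitted effect of over 70% in size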
#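 Enzyme plus compound, 15 min room temperature; substrate mix added (NAD+ 1 mM, beta-hydroxybutyryl-CoA 90 uM final); plates read kinetically for NADH fluorescence. HADH2 was His-tagged, E. coli-derived, 20 nM.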
# 4MU fluor – compound fluoresces in the 4-MU spectral region; compound autofluorescence, 340/450 nm, 4-MU equivalents; active compounds read high; max dye-equivalent concentration, M; 59,000 compounds, 11% hits; in the data active = max dye-equivalent concentration above about 10 nM; inconclusive = mostly about 1.1 nM to 9.6 nM
#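 Compounds in 100 mM Tris, pH 8.0, sat 15 min at room temperature before fluorescence was read at 340 nm excitation/450 nm emission; a per-plate six-point 4-MU standard curve converted signals to dye-equivalent concentration at each compound concentration.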
# A350 fluor – compounds fluorescent in Alexa 350 spectral region; max dye-equivalent concentration, M; 59,000 compounds, 11% hits; AID 590; Compound autofluorescence, 340/450 nm, Alexa 350 dye-equivalents; active compounds read high; in the data active = max dye-equivalent concentration above about 10 nM; inconclusive = mostly about 1.1 nM to 9.6 nM
# AID923 – qHTS Assay for Allosteric/Competitive Inhibitors of Caspase-1: Spectroscopic Profiling in AFC Spectral Region | 75,000 compounds, 1.1% hits | compound fluorescence, AFC spectral region (405/520 nm) | Potency, µM (highest dose often 57.5 µM), without a hit: at the top dose fluorescence increase, usual class: activators | AID 923, 2007; note: potency is the fitted concentration of half-maximal effect; 0% is about no effect
#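 Compound autofluorescence profiled at 405 nm ex/520 nm em during kinetic caspase 1 run (50 nM enzyme, 5 uM Ac-WEHD-AFC, HEPES pH 7.5, 10 mM DTT). Titration up to 57 uM; baseline from regression intercept, normalized to AFC standard curve.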
# HADH2 inhib – inhibitors of human HADH2 dehydrogenase; AID 886; Q99714; Potency, µM (highest dose often 57.1 µM), inactives show top-dose activity change, negative = inhibition, hits mostly inhibitors; recombinant HADH2, NADH fluorescence, beta-hydroxybutyryl-CoA; 73,000 compounds, 3.4% hits; note: potency is the fitted concentration of half-maximal effect; % is set by controls: 0 for no effect and ±100 for the full control effect; nearly all actives have a fitted effect of over 60% in size
# Target sequence (Q99714 whole entry, looked up, one chain of several): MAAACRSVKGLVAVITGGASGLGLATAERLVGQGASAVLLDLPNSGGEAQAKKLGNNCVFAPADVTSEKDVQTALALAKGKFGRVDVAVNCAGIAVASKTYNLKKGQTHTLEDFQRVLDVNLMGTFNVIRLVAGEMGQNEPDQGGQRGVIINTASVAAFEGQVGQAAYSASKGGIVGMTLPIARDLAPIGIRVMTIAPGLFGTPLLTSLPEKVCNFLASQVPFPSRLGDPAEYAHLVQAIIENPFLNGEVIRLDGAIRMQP
#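 Activity measured as NADH fluorescence gain (360/450 nm), taken as the change between first and last reads of a 4-min kinetic run. Conditions: pH 9.0 Tris buffer, 20 nM E. coli-expressed His-tagged enzyme, 1 mM NAD+, 90 uM beta-hydroxybutyryl-CoA; 15-min compound preincubation.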
# The depositor's hits bear a star; i = inactive; u = inconclusive; x = no result shown; [ ] = another dose, or the depositor's remark. Unless noted, calls come from the whole dose curve; as a rule, active = well fitted curve in the direction sought with a large enough effect; inconclusive = small, poorly fitted or top-dose-only effect, or another doubt; inactive = no such curve, though single readings can be large; an effect the other way counts as inactive or inconclusive.
SMILES,HSD17B inh,4MU fluor,A350 fluor,AID923,HADH2 inhib
CC1C(=O)C(C)C(c2ccc3c(c2)OCO3)NC1c1ccc2c(c1)OCO2 (configuration not stated),3%,i,i,0%,4%
CCOC(=O)c1cccc(N2C(=O)c3ccccc3S2(=O)=O)c1,-17%,2.2e-08M*,2e-08M*,1%,-9%
Cc1ccc2cc(COC(=O)c3ccncc3)c(=O)[nH]c2c1,34%,i,i,3%,10%
CC(=O)OC1CC[C@]2(C)C(CC(OC(C)=O)[C@]3(C)C2CC[C@@]2(C)C(c4ccoc4)OC(=O)C4O[C@]432)C1(C)C (some centres not stated),-5%,x,x,-1%,x
CN1CCc2c(sc3c2c(=O)n(-c2ccccc2)c2nnc(SCc4ccccc4)n32)C1,x,i,i,x,x
NC(N)=NCCC[C@H](N)C(=O)O,7%,3.1e-08M*,4.2e-08M*,-5%,9%
CN1C[C@H](c2ccccc2)C(O)([C@]2(c3ccccc3)CN(C)C[C@@H](c3ccccc3)C2=O)[C@H](c2ccccc2)C1 (some centres not stated),6%[11.4 µM],i,u,-2%[11.5 µM],-9%[11.4 µM]
COC(=O)c1ccc(C(=O)OC)c(NC(=O)c2ocnc2C)c1,-4%,4e-08M*,u,0%,-4%
COc1ccc(S(=O)(=O)NCC(=O)N(CC(=O)NCC2CCCO2)c2c(C)cccc2C)cc1 (configuration not stated),-4%,i,i,0%,0%
N#Cc1nc(-c2ccccc2F)oc1NCCc1ccccn1,3.2µM*,u,u,-3%,i
COc1ccc(N2CCN(/C(=N\S(=O)(=O)c3ccccc3)Nc3nc(C)cc(C)n3)CC2)cc1,u,9.9e-06M*,1.1e-05M*,2%,i
COc1cc(C2NC(=O)c3ccccc3O2)cc(OC)c1OC (configuration not stated),25µM*,u,u,0%,1%
O=C1CCCc2nc(N3CCc4ccccc43)ncc21,0%,5.5e-08M*,7.1e-08M*,-1%,0%
CCOC(=O)c1c(CN2CCN(CCO)CC2)n(C)c2cc(Br)c(OC)cc12,x,i,i,x,x
N#Cc1nc(-c2cccs2)oc1NCCN1CCOCC1,x,2.6e-07M*,2.8e-07M*,x,x
COC(=O)N1CCC2(CC1)CN(C(=O)Nc1ccccc1)C2,2%,i,i,1%,-4%
CCOC(=O)c1[nH]c2cc3c(cc2c1NC(=O)CN1CCc2ccccc2C1)OCO3,x,3.7e-08M*,4e-08M*,x,x
O=[N+]([O-])c1ccc(CSCc2ccc(Cl)cc2)cc1,5%[11.4 µM],i,i,-1%[11.5 µM],0%[11.4 µM]
COc1cc(C2C3C(=O)N(c4ccccc4)C(=O)C3ON2c2ccccc2)cc(OC)c1OC (configuration not stated),7%,i,i,1%,-7%
CCCOC(=O)C1=C(C)NC2=C(C(=O)CCC2)C1c1cc(OC)ccc1OC (configuration not stated),-11%,4.1e-08M*,5.3e-08M*,7%,-5%
Cc1cc(C(F)(F)F)nn1CC(=O)Nc1cccnc1,2%,2.9e-08M*,3e-08M*,0%,9%
C/C(=N/O)[C@@H]1C[C@H](CC(=O)O)C1(C)C,7%[11.4 µM],i,i,0%[11.5 µM],-6%[11.4 µM]
CC(Oc1ccc(Cl)cc1Cl)C(=O)Nc1ccc2oc(-c3ccncc3)nc2c1 (configuration not stated),13µM*,5.7e-08M*,4.7e-08M*,0%,u
Cc1noc(C)c1C(=O)N1CCC2(CC1)CN(Cc1cc(C(F)(F)F)cc(C(F)(F)F)c1)C2,1%,i,i,0%,-2%
COc1ccc(-c2ccc(CCC(=O)O)n2C(C)C)cc1,32µM*,1.1e-07M*,1.3e-07M*,20%,-22%
SMILES,HSD17B inh,4MU fluor,A350 fluor,AID923,HADH2 inhib
CN1CCN(C(=O)c2sc(=S)n(-c3ccccc3)c2N)CC1,u,i,i,1%,0.2µM*
COC(=O)c1ccc(COC(=O)c2ccc(-n3cnnn3)cc2)o1,11%,u,u,0%,-2%
CC(=O)[C@@]1(O)CC[C@H]2[C@H]3C[C@@H](C)C4=CC(=O)C=C[C@]4(C)[C@@]3(F)[C@@H](O)C[C@]21C,6%[25.6 µM],i,i,0%[25.7 µM],1%[25.6 µM]
Cc1nc2c(=O)n(C)c(=O)[nH]c2n1Cc1ccccc1,x,4.6e-08M*,5.3e-08M*,x,x
O=c1oc2ccccc2n1CSC1=NCCS1,10%,i,i,0%,-4%
CCN(CC)CCN(Cc1cc2cc3c(cc2[nH]c1=O)OCCO3)C(=O)NC1CCCCC1,25µM*,3.2e-07M*,2.4e-07M*,9%,u
O=c1cc(-c2ccccc2)[nH]n1-c1nc2ccccc2[nH]1,-11%,2.9e-08M*,3.5e-08M*,3%,-5%
Cc1ccc(-c2ccc(=O)n(CCC(=O)NCc3ccccn3)n2)cc1,u,i,u,2%,-13%
CC1Cc2cc(/C(O)=C3\C(=O)C(=O)N(CCN(C)C)C3c3ccccc3F)ccc2O1 (configuration not stated),1%,1.9e-08M*,2.5e-08M*,-1%,-6%
CCCNC(=O)OC[C@@H]1O[C@H](CCO/N=C(\C)CCN2CCCCc3nc(C)c(C)cc32)C=C[C@@H]1Oc1ccc(OC)cc1,6%[11.4 µM],x,x,1%[11.5 µM],7%[11.4 µM]
Cc1noc(C)c1-c1ccc2ncnc(N(C)Cc3ccco3)c2c1,-16%,i,i,0%,-16%
COC(=O)C1=C(C)NC2=C(C(=O)CCC2)C1c1cccs1 (configuration not stated),32µM*,2.5e-07M*,2.8e-07M*,2%,-14%
N#Cc1nc(-c2ccco2)oc1NCCCn1ccnc1,32µM*,u,u,1%,25µM*
N#Cc1nc(COc2ccccc2)oc1N1CCN(Cc2ccccc2)CC1,-4%,i,i,-1%,1%
C[C@@]12C=CC(=O)C=C1CC[C@H]1[C@H]3CC[C@](O)(C(=O)CO)[C@]3(C)CC(=O)[C@@H]12,10µM*,i,i,-2%[25.7 µM],0%[25.6 µM]
Cc1cc(Cn2cnc3c2C[C@@H](C(=O)O)N(C(=O)C(c2ccccc2)c2ccccc2)C3)ccc1N(C)C,u,x,x,-2%,1%
COc1ccc(CNC(=O)[C@H]2C[C@@H]2[C@H](NP(=O)(c2ccccc2)c2ccccc2)c2ccccc2)cc1OC,8%,x,x,-2%,7%
Cc1cc(=O)oc2cc(OCC(=O)N3c4ccccc4CC3C)ccc12 (configuration not stated),25µM*,1.9e-07M*,2.9e-07M*,0%,-21%
CCCCCC[C@@H]([C@H](C)O)n1cnc2c(N)ncnc21,-5%,1e-08M*,u,-2%,9%
COc1ccc(-c2cc3nc4n(c(=O)c3s2)CCC4)cc1,13µM*,4e-07M*,4.9e-07M*,-2%,-22%
CN(C)C(=O)c1ccc(-c2cc(NCc3ccccc3)ncn2)cc1,25µM*,i,i,1%,u
Oc1cccc(Nc2nc(NCC3CCCO3)c3ccccc3n2)c1 (configuration not stated),16µM*,i,i,2%,2%
COc1ccc(-c2nc(C(N)=O)c3[nH]c(=O)n(-c4cccc(Cl)c4)c3n2)cc1OC,12%,i,i,0%,12%
COC(=O)COc1cccc(NS(=O)(=O)c2ccc(NC(C)=O)cc2)c1,-2%,i,i,-2%,-9%
NC(=O)C(=O)O,8%,i,i,2%,-12%
COc1ccc2[nH]c3c(c2c1)CN(C)CC3,u,i,i,0%,2µM*
